Measured values taken from PubChem BioAssay (NCATS).
Inconclusive results are not listed. Where a call stands in place of a potency, no number is given. Active and inactive are the calls of the source. Calls come from the whole dose curve; as a rule, active = well fitted inhibition curve with a large enough effect; inconclusive = small, poorly fitted or top-dose-only effect; inactive = no such curve, though single readings can be large or run the other way.

experiment: BET inhibitor-based combinations targeting novel dependencies in MECOM-rearranged (r) AML: UCSD-AML1 cell line (AID 2202235); conditions: UCSD-AML1 AML cells viability, CellTiter-Glo, 48 h; series mostly up to 46 µM; note: nearly all actives have a fitted effect of over 40% in size
Description: Ecotropic viral insertion site 1 (EVI1) is located on chromosome 3q26.2 as part of the MECOM (MDS and EVI1 complex) locus. Under normal hematopoiesis, EVI1 is a regulator of hematopoietic stem cell maintenance and self-renewal and EVI1 levels decrease as the cells differentiate. In approximately 5-10% of de novo acute myeloid leukemia (AML) EVI1 is aberrantly expressed, including Chromosomal inv(3)(q21;q26.2) or t(3;3)(q21;q26.2) alterations (MECOM-r) that account for about 50% of AML with EVI1 overexpression 31. AMLs with high levels of EVI1 have a poor prognosis and an overall survival time averaging between 10-14 months. EVI1 overexpression confers resistance in leukemia cells, highlighting the need to develop new targeted therapies for EVI1 overexpressing AMLs. Here, we performed an unbiased chemical drug screening by evaluating the single agent activity of a collection of 2,480 oncology-focused, approved and investigational drugs (NCATS Mechanism Interrogation Plates, MIPE v5.0) against a panel of seven AML cell lines. These included four MECOM-r cell-lines (AML-191, AML-194, UCSD-AML1 and HNT-34) and three non-MECOM-r AMLs (MV4-11, OCI-AML3 and SET-2). Exploiting the mechanistic redundancy built in the library, we identified target-level sensitivities in MECOM-r AML cells and relative activity as compared to other AML subtypes.
A collection of 2480 mechanistically annotated dugs (MIPE v5.0) was used to screen four 3q26.2 rearranged AML cell lines and three non-3q26.2 rearranged AML cell lines. This library purposely exploits redundancy by including multiple inhibitors of key onco-targets, while simultaneously encompassing mechanistic diversity, targeting more than 800 distinct mechanisms of action. Briefly, cells were seeded in 5 uL of growth media using a Multidrop Combi dispenser into 1536 well white polystyrene tissue culture treated plates (Corning) at a density of 500cells/well. For each cell-line, for each of the 2480 drugs in MIPE v5.0 library, an 11-point dose curve was generated via a 1536 pin-tool. Plates were incubated for 48 hr at standard incubator conditions, covered by a stainless steel gasketed lid to prevent evaporation. Cell viability was determined by luminescence based, Cell Titer Glo assay (Promega). In detail, 3 uL of Cell Titer Glo were added to each well and plates were incubated at room temperature for 15 min with a stainless-steel lid in place. Luminescence readings were taken using a Viewlux (PerkinElmer) with a 2 s exposure time per plate. Compound dose-response curves were normalized to DMSO and empty well controls on each plate. Quantitative drug activity data from dose-response curves was determined utilizing area Under the Curve (AUC) and Z-transformed AUC (Z-AUC, a mean-centering transformation applied to each individual cell-line screened).
Potency is the fitted concentration of half-maximal effect.

Row | SMILES | Potency
1 | O=c1c(-c2ccc(O)cc2)coc2cc(O)ccc12 | inactive
2 | Cc1coc2c1C(=O)C(=O)c1c-2ccc2c1CCCC2(C)C | inactive
3 | CCC(C)N(C)C(=O)c1cc2ccccc2c(-c2ccccc2Cl)n1 (stereo not given) | inactive
4 | CC(NCCc1ccc(O)cc1)C(O)c1ccc(O)cc1 (stereo not given) | inactive
5 | COc1cc2c(cc1OC)CN(CCc1ccc(NC(=O)c3cc(OC)c(OC)cc3NC(=O)c3cnc4ccccc4c3)cc1)CC2 | inactive
6 | CCCNC(=O)Nc1ccc(Oc2ncnc3cc(OC)c(OC)cc23)cc1Cl | inactive
7 | CC(Nc1ncnc2nc[nH]c12)c1cc2cccc(Cl)c2c(=O)n1-c1ccccc1 (stereo not given) | 3.72 µM (active)
8 | COc1cc2c(cc1OC)CN(CCc1ccc(NC(=O)c3cccc4c(=O)c5cccc(OC)c5[nH]c34)cc1)CC2 | inactive
9 | CN(C)C(=O)c1ccc(S(=O)(=O)c2ccc(NC(=O)[C@@](C)(O)C(F)(F)F)c(Cl)c2)cc1 | inactive
10 | Cc1ncc(Cl)cc1NCc1ccc(C(=O)NC(CC2CCCC2)C(=O)NC2CC2)s1 (stereo not given) | 0.833 µM (active)
11 | C#CC[C@H](c1nc2cc(Cl)ccc2c(=O)n1Nc1ccccc1)N(CCCN)C(=O)c1cccc(Cl)c1F | 1.05 µM (active)
12 | CC(C)c1ccc2oc3nc(N)c(C(=O)O)cc3c(=O)c2c1 | inactive
13 | C[C@H]1C[C@@H]2[C@H]([C@@H](O)C[C@@]3(C)[C@H]2CC[C@]3(O)C(=O)CO)[C@@]2(C)C=CC(=O)C=C12 | inactive
14 | C[C@H]1COc2c(N3CCN(C)CC3)c(F)cc3c(=O)c(C(=O)O)cn1c23 | inactive
15 | CCNC(=O)c1noc(-c2cc(C(C)C)c(O)cc2O)c1-c1ccc(CN2CCOCC2)cc1 | 0.0166 µM (active)
16 | O=C(NC1CCOCC1)c1ccc(-c2cc(-c3cn[nH]c3-c3ccccn3)ccn2)cc1 | inactive
17 | CNC(=O)c1nn(C)c2c1C(C)(C)Cc1cnc(Nc3ccc(N4CCN(C)CC4)cc3)nc1-2 | 0.934 µM (active)
18 | CO[C@@H]1COCC[C@@H]1N[C@@H]1CC[C@@](C(=O)N2CCc3ncc(C(F)(F)F)cc3C2)(C(C)C)C1 | inactive
19 | CCOC(=O)C1=C(N)Oc2ccc(Br)cc2C1C(C#N)C(=O)OCC (stereo not given) | inactive
20 | CC1COC2(CCN(c3nc(=O)c4cc(C(F)(F)F)cc([N+](=O)[O-])c4s3)CC2)O1 (stereo not given) | inactive

Row | SMILES | Potency
21 | COc1cc2c(Oc3ccc(NC(=O)C4(C(=O)Nc5ccc(F)cc5)CC4)cc3F)ccnc2cc1OCCCN1CCOCC1 | 0.833 µM (active)
22 | O=C(c1ccc(C(=O)N2CCC(N3CCCC3)CC2)c(Nc2ccccc2)c1)N1CCC(N2CCCC2)CC1 | inactive
23 | CNC(=O)c1cc(Oc2ccc3nc(N[C@@H]4CCCC[C@H]4O)sc3c2)ccn1 | inactive
24 | COc1ccccc1N1CCN(CC(O)COc2cccc3ccccc23)CC1 (stereo not given) | 5.25 µM (active)
25 | O=C(O)c1nc(=O)[nH]c(=O)[nH]1 | inactive
26 | CC(O)c1cc(C(=O)N[C@@H](C)Cn2ccc(-c3ccc(C#N)c(Cl)c3)n2)n[nH]1 (stereo not given in full) | inactive
27 | CC1(C)[C@@H](O)CC[C@]2(C)[C@H]3C(=O)C=C4[C@@H]5C[C@@](C)(C(=O)O)CC[C@]5(C)CC[C@@]4(C)[C@]3(C)CC[C@@H]12 | inactive
28 | COc1cc2c(cc1OC)CC(=O)N(CCCN(C)C[C@H]1Cc3cc(OC)c(OC)cc31)CC2 | inactive
29 | CCCN1CCN(c2ccc(C(=O)NC3(C(=O)NCC#N)CCCCC3)cc2)CC1 | inactive
30 | CC[C@@H]1C(=O)N(C)c2cnc(Nc3ccc(C(=O)NC4CCC(N5CCN(CC6CC6)CC5)CC4)cc3OC)nc2N1C(C)C (stereo not given in full) | 0.166 µM (active)
31 | Cc1ccc(C(=O)Nc2ccc(CN3CCN(C)CC3)c(C(F)(F)F)c2)cc1C#Cc1cnc2cccnn12 | 2.63 µM (active)
32 | Nc1ccccc1NC(=O)c1ccc(CNc2nccc(-c3cccnc3)n2)cc1 | 1.32 µM (active)
33 | O=C(O)[C@H](CC(=O)N1C[C@H]2CCCC[C@H]2C1)Cc1ccccc1 | inactive
34 | CCN(CC)CCOc1ccc(Cc2ccccc2)cc1 | inactive
35 | COc1cc2ncnc(Nc3cccc(Cl)c3)c2cc1OC | 18.6 µM (active)
36 | COc1cc(Nc2ncc3c(n2)-c2ccc(Cl)cc2C(c2c(F)cccc2OC)=NC3)ccc1C(=O)O | 0.059 µM (active)
37 | CC(=O)N1CCN(CCOc2ccc(C3CCN(C4=Nn5c(nnc5C(F)(F)F)CC4)CC3)cc2)CC1 | inactive
38 | CC1=C(CO)C(=O)O[C@@H]([C@@H](C)[C@H]2CC[C@H]3[C@@H]4C[C@H]5O[C@]56[C@@H](O)C=CC(=O)[C@]6(C)[C@H]4CC[C@]23C)C1 | 0.417 µM (active)
39 | COc1ccc([C@@H]2Sc3ccccc3N(CCN(C)C)C(=O)[C@@H]2OC(C)=O)cc1 | inactive
40 | O=S(=O)(O)c1ccc2cc(N=Nc3cc(S(=O)(=O)O)c4cccnc4c3O)ccc2c1 | inactive
